High-throughput results (PubChem)
FECH block = blocks human mitochondrial ferrochelatase activity; purified FECH, Ni-mesoporphyrin absorbance 550 nm; 3.3% of 20,000 active; P22830; calls only at 10 µM (by protocol);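 active = enzyme reaction rate more than 3 SD below the solvent-only control wells on the same plate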;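 also: lower slope than DMSO wells means FECH inhibition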
Target sequence (P22830 whole entry, looked up): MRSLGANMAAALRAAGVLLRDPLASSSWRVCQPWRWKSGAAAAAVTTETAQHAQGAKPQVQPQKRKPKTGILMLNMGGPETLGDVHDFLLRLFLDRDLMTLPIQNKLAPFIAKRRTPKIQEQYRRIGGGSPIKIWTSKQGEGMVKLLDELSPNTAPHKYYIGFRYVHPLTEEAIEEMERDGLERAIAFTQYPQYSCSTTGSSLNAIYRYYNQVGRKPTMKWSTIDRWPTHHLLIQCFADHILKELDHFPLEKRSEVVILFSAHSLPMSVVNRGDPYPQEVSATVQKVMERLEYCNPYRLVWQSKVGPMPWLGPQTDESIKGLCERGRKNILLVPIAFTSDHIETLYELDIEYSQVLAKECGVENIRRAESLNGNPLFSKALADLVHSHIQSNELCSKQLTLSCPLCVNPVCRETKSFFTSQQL
Calls only; . = inactive; + = active, no number. The sample as a whole holds a higher share of hits than the screen did.

SMILES	FECH block
Cc1ccc(Nc2nc(N3CCN(C)CC3)nc3c2cnn3-c2ccccc2)cc1	.
O=C1CN(Cc2cccc(Br)c2)S(=O)(=O)c2ccccc2N1Cc1cccc(F)c1	.
O=C(NCCn1c(-c2ccncc2)nc2cccnc21)Nc1ccccc1Br	.
CC(C)c1ccc(S(=O)(=O)NCc2nc3cccnc3n2Cc2ccccc2)cc1	.
CCc1ccc(Cn2c(CNS(=O)(=O)c3ccc([N+](=O)[O-])cc3)nc3cccnc32)cc1	+
CCCc1c(C)nc2ncnn2c1Sc1ccccc1NC(=O)Nc1ccc(C)c(F)c1	.
Cc1cc(C)cc(-n2c(CN3CCN(S(=O)(=O)c4ccc(C)cc4C)CC3)nc3cccnc32)c1	.
OCCN1CCN(c2nc(Nc3ccc(F)cc3)c3cnn(-c4ccccc4)c3n2)CC1	.
CCC(=O)Nc1ccccc1-c1nnc(SCC(=O)Nc2ccc(C)cc2C)[nH]c1=O	.
CSc1ccccc1C(=O)Nc1cc(C)nn1-c1ncnc2c1cnn2-c1ccc(F)cc1	.
CC(C)c1cc(-c2nn3c(Cc4ccccc4)nnc3s2)no1	.
CCn1c(=O)n(Cc2cccc(F)c2)c(=O)c2cnc(-c3ccc(OC)cc3)nc21	.
Cc1cc(CN(C)C(=O)Nc2n[nH]c(Cc3ccccc3)n2)ccn1	.
Cc1cc(C)n(CCC(=O)N(C)CCc2noc(C(C)C)n2)c(=O)n1	+
Cc1ccc(N2C(=O)CCS2(=O)=O)cc1S(=O)(=O)Nc1ccc(C(N)=O)cc1	.
Cc1ccc(CNC(=O)c2[nH]cnc2C(=O)NCCC(C)C)o1	.
O=C(CSc1nc(-c2ccco2)nc2cc(=O)[nH]n12)NCc1ccc(Cl)cc1	.
COc1ccc(-n2c(CN3CCN(S(=O)(=O)c4cc(F)cc(F)c4)CC3)nc3cccnc32)cc1	.
CNC(=O)c1ccc(Cn2c(=O)c3cc(OC)c(OC)cc3n(CC(=O)N3CCCCC3C)c2=O)cc1 (centres undefined)	.
COc1ccc(S(=O)(=O)NCc2nc3cccnc3n2C2CCCC2)cc1	.
C/C(=C\c1ccccc1)CN1CCCC(CN2CCCC2=O)C1 (centres undefined)	.
COc1ccc(Nc2cc(C)nc(N3CCN(S(=O)(=O)c4ccccc4F)CC3)n2)cc1	.
CCc1c(C)nc2ncnn2c1Sc1ccc(NC(=O)Nc2ccc(OC)c(OC)c2)cc1	.
O=S(=O)(Cc1ccccc1)N1CCC(n2c(-c3ccccc3)nc3cccnc32)CC1	.
O=C(NCC(=O)N1CCC(c2nc(-c3ccc(Cl)cc3)no2)CC1)c1cccs1	.
SMILES	FECH block
CCc1ccc2c(c1)-c1ccccc1S(=O)(=O)N2CC(=O)Nc1ccc2c(c1)OCO2	.
Cc1ccc(C(=O)Nc2ccccc2SCc2cc(=O)n3c(ncn3C(C)C)n2)cc1F	.
CCN(C/C=C/c1ccccc1)C(=O)c1cnn2cc(CCO)cnc12	.
COc1ccccc1N1CCN(C(=O)CCc2nc(-c3cc4ccc(C)cc4[nH]c3=O)no2)CC1	+
Cn1c(=O)c(C(=O)Nc2ccc(Oc3ccc(Cl)cc3)cc2)nc2ccccc21	+
COc1ccc(OCc2nc(C(=O)N3CC4(C)CN(C)CC(C)(C3)C4)co2)cc1	+
O=C(NCc1cnn(Cc2ccccc2)c1)c1ccccc1C1CCNC1 (centres undefined)	.
C=CCNC(=O)c1ccccc1NC(=O)CN1c2ccc(C(C)C)cc2-c2ccccc2S1(=O)=O	.
Clc1ccccc1CNc1ncnc2oc3c(c12)CCCC3	+
CCOC(=O)c1c(NC(=O)c2ccccc2)sc2c1CCN(CC)C2	.
COc1ccc(NC(=O)CN2CCN(Cc3ccc(C)cc3)S2(=O)=O)cc1	.
COc1ccc(CNc2nc3nc(CNc4ccc(OC)cc4)cc(=O)n3[nH]2)cc1	.
CC(C)CN1CCC(CNC(=O)c2ccc(N3CCOC(C)(C)C3)nc2)C1 (centres undefined)	.
C=C(C)COc1ccccc1C(=O)N1Cc2ccccc2CC1C(N)=O (centres undefined)	.
CCOc1ccc(-c2cc(C(=O)Nc3ccc(S(N)(=O)=O)cc3)no2)cc1	+
COc1ccc(CNC(=O)C2CCCN2c2nnc(N3CCCC3=O)s2)cc1OC (centres undefined)	+
COc1ccc(C2C=C(c3ccccc3)Nc3nc(NC(=O)c4ccc(Cl)cc4)nn32)cc1 (centres undefined)	.
CN(C)C(=O)c1ccc2c(c1)N(CC(=O)N1CCN(c3ccccn3)CC1)C(=O)C1CCCCN21 (centres undefined)	.
COc1cc(OC)cc(C(=O)Nc2ccccc2Sc2c(C)c(C)nc3ncnn23)c1	+
CCOC(=O)c1cc2ccsc2n1CC(=O)Nc1cccc(C(C)=O)c1	.
O=c1c2c(nc3nc(CNc4ccccc4Cl)[nH]n13)CCC2	.
CC1(C)CC(NC(=O)c2nc[nH]c2C(=O)NCc2ccccn2)CC(C)(C)N1	.
O=C(CCN1CCN(CCc2ccncc2)CC1)NC1CCCCCC1	.
CCCCOc1ccc(CNC(=O)CN2C(=O)c3cccnc3Sc3ccccc32)cc1	+
CCCc1ccc(S(=O)(=O)NCc2nc3cccnc3n2C2CCCCC2)cc1	.
SMILES	FECH block
COc1ccccc1CNC(=O)c1[nH]cnc1C(=O)NCc1ccc(C)o1	+
CC(C)Cc1ncc2c(n1)CN(C(=O)c1cc(C(C)C)on1)C2	.
Cc1ccc(S(=O)(=O)NCc2nc3cccnc3n2C2CCCC2)cc1	+
O=C(CN1CCCN(Cc2ccccc2)S1(=O)=O)NC1CCCCC1	.
COc1ccc(Nc2cc(C)nc(Nc3ccc(NC(=O)c4cccc(Cl)c4)cc3)n2)cc1	.
CC(=O)c1c(C)nn(Cc2nc(C3CC3)nn2-c2ccccc2)c1C	.
CC(C)Cn1c(CNS(C)(=O)=O)nc2cccnc21	+
Fc1ccc(N2CCN(c3nc(Nc4cccc(F)c4)c4cnn(-c5ccccc5)c4n3)CC2)cc1	.
CCNC(=O)N1CCC(NC2CCN(c3cc(C)cc(C)c3)CC2)CC1	.
CC(=O)N1CCc2c(nc(C)nc2N2CCCC(c3ccccc3C)C2)C1 (centres undefined)	.
Cc1ccc(CNC(=O)c2nc[nH]c2C(=O)NCc2ccccc2)o1	.
COc1ccc(NS(=O)(=O)c2cc(N3C(=O)CCS3(=O)=O)ccc2C)cc1Cl	.
CC(C)Cn1c(CNS(=O)(=O)c2ccc(Cl)cc2)nc2cccnc21	.
Cc1ccccc1NC(=O)CCNC(=O)COc1c(C)ccc(C)c1C	.
CC1(C(=O)NC2CCCCC2)C(=O)n2c(cc3ccccc32)C(=O)N1Cc1ccccc1 (centres undefined)	.
O=C(c1cc(Cn2ccc3ccccc32)[nH]n1)N1Cc2ccccc2C1	.
Cc1ccc(N2C(=O)N(Cc3ccc(C(C)(C)C)cc3)c3ccccc3S2(=O)=O)cc1F	.
CNC(=O)c1ccc(Cn2c(=O)c3cc(OC)c(OC)cc3n(CC(=O)NCCC(C)C)c2=O)cc1	+
CCOc1c(Nc2ccccc2CC)c(=O)c1=O	.
CCC(=O)Nc1ccccc1-c1nnc(SC(C)C(=O)Nc2cccc(Cl)c2C)[nH]c1=O (centres undefined)	.
CC(=O)Nc1cccc(NC(=O)c2nc3ccccc3n(C)c2=O)c1	+
NC(=O)c1csc(N2CCOC(c3ccc(F)cc3)C2)n1 (centres undefined)	.
